Assay results from ChEMBL document CHEMBL3988442, “University of Dundee, Small-Polar-MMV Screening Library” (2021).
Entries with a potency or affinity are not part of this list.

molecular target: T1, Ubiquitin-activating enzyme e1, putative (Leishmania donovani (strain BPK282A1)) (UniProt E9BSI1); assay: Leishmania donovani Ubiquitin Activating Enzyme (LdE1); type: functional; design: scale not given: direction of the effect not stated beside the values; settings: 30 µM
T1 sequence (whole entry): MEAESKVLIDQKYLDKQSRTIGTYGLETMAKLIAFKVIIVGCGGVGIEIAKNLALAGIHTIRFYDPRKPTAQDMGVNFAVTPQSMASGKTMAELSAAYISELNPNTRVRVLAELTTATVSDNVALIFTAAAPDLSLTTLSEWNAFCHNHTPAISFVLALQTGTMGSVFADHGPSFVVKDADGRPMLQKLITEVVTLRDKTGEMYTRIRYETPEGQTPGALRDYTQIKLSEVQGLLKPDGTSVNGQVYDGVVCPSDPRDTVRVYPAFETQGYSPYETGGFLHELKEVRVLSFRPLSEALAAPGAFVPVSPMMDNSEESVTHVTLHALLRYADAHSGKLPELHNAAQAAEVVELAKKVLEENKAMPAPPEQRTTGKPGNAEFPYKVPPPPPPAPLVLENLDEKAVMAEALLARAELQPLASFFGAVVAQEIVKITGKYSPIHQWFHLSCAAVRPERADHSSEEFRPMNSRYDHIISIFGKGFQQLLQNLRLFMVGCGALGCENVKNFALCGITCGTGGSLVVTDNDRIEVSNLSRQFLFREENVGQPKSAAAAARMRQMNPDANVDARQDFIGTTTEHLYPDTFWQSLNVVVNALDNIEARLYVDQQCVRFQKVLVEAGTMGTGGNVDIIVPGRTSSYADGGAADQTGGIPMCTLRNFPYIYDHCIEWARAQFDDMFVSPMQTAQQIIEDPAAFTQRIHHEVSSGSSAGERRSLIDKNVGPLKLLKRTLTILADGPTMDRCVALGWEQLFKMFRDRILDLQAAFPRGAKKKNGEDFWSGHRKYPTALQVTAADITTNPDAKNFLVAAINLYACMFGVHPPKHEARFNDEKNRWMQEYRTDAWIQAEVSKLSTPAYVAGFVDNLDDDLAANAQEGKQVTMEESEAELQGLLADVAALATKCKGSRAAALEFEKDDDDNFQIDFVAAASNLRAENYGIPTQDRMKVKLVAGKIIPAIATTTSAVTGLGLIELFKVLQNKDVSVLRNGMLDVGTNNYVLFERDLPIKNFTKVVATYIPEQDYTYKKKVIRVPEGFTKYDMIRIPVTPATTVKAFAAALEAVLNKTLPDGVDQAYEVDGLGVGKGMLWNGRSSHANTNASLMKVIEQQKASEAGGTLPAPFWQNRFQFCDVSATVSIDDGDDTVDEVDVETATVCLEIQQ

| SMILES | Percent Effect [%] |
| --- | --- |
| Cc1nc[nH]c1CN1CCN(C(=O)c2cccs2)[C@H]2CS(=O)(=O)C[C@H]21 | 2.7 |
| Cc1ccc(CCC(=O)N2CCCC(n3cncn3)C2)c(C)c1 (stereo not drawn) | 8 |
| Cc1cc(-c2nn(C)c(Cl)c2CN2CCOCC2CC(=O)O)no1 (stereo not drawn) | 10.8 |
| CCc1nc(CN2CCCN(C(=O)c3cn[nH]c3CC)CC2)cs1 | 17.9 |
| CCC(=O)N1CCC(Cc2nccnc2Nc2ccccn2)CC1 | 4 |
| Cn1cc(NC(=O)N2CCC(NS(C)(=O)=O)CC2)ccc1=O | 48.7 |
| CC(C)CC(=O)N1C[C@@H]2CCN(c3ncccn3)C[C@@H]2C1 | 11.7 |
| CN(Cc1ccc2c(c1)OCCO2)C(=O)Cn1ccccc1=O | 13.3 |
| Cc1ccc(N2CCC3(CCCN(C(=O)c4cccnc4)C3)C2)nn1 (stereo not drawn) | 1.3 |
| O=C(c1cc[nH]n1)N1CCCC(c2cccc(-n3ccnc3)n2)C1 (stereo not drawn) | 12 |
| COC(=O)C1CCN(C(=O)c2ccc(N(C)S(C)(=O)=O)c(C)c2)CC1 | -2.7 |
| CC(=O)N(Cc1ncc(C)o1)C1CCN(CCCc2cnn(C)c2)C1 (stereo not drawn) | 18.7 |
| O=C(c1ccc(F)cc1Cl)N1CCC(Nc2cccnn2)CC1 | 18.2 |
| Cc1cc(CNc2cc(Cl)ccc2OCCS(C)(=O)=O)no1 | 5.13 |
| CN1[C@H](Cn2cccn2)C[C@@H]2CN(C(=O)Cc3cccs3)CC[C@@H]21 | 11.7 |
| Cc1cccc(CN2C[C@@H]3COC[C@]3(CNC(=O)c3ccsc3)C2)n1 | 9.09 |
| COc1ccc(C2CC(=O)Nc3c2nc2n3CCCC2)cc1OC (stereo not drawn) | 8.11 |
| CN(C)CCN1CCC2(CCN(C(=O)c3ccc(F)cc3)CC2)C1=O | 14.3 |
